According to PubChem BioAssay (NCI):
About 79,000 compounds went through this panel and 15% of them were active in at least one assay; those are over-represented in the sample as a whole. Values without a mark were called inactive. Active and inactive are the calls of the source. Rule as the data show it: active = growth inhibition above about 70%; inactive = the rest.

Experiment: NCI Yeast Anticancer Drug Screen. Data for the wt2 strain (AID 169);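 also: 0% = growth of vehicle-treated yeast cultures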
Conditions: S. cerevisiae wt2 strain growth inhibition, active compounds read high
Method: Growth inhibition of yeast strains with defined genetic alterations is measured as a screen for potential anti-cancer activity. Selected strains with alterations in DNA damage repair or cell cycle control were exposed to compounds and growth inhibition was measured relative to vehicle treated controls. The strain used in this assay is wt2

Row | Structure (SMILES) | growth inhibition (at 1.2 µM) [%] | growth inhibition (at 3.7 µM) [%] | growth inhibition (at 11.0 µM) | growth inhibition (at 33.0 µM) | growth inhibition (at 100.0 µM)
1 | O=C1C(C(O)(C(F)(F)F)C(F)(F)F)CCC1C(O)(C(F)(F)F)C(F)(F)F (stereo not given) | 1 | 4 | 8% | 23% | 39%
2 | CCOC(=O)C1=C(C)NC(C)=C(C(=O)OCC)C1c1ccc(Cl)cc1 | -3 | -10 | 74% (active) | 85% (active) | 96% (active)
3 | CCOC(=O)C1=C(C)NC(C)=C(C(=O)OCC)C1c1cccc([N+](=O)[O-])c1 | -43 | -44 | -13% | 45% | 92% (active)
4 | Nc1ccc2ncc(Nc3ccc(Cl)c(Cl)c3)nc2c1 | -15 | 0 | 57% | 97% (active) | 97% (active)
5 | O=C1OC(/C=C/c2ccccc2)Sc2ccccc21 (stereo not given) | -2 | -8 | -2% | 1% | 10%
6 | C[n+]1c(-c2ccc(NC(=O)c3ccc(C(=O)Nc4ccc(-c5cn6ccccc6[n+]5C)cc4)cc3)cc2)cn2ccccc21 | 4 | 2 | 18% | 84% (active) | 94% (active)
7 | Cn1c(COc2ccc(/C=N/NC(=O)CCC(=O)N/N=C/c3ccc(OCc4c[n+]5ccccc5n4C)cc3)cc2)c[n+]2ccccc12 | 4 | 5 | 8% | 12% | 99% (active)
8 | Cc1cc(NCCCN(C)C)c2ccc3c(ccc4c(NCCCN(C)C)cc(C)nc43)c2n1 | -57 | -39 | -63% | -40% | 25%
